Compound activity from PubChem.
CYP2C9 inh: inhibitors of human CYP2C9; P11712; CYP2C9 Supersomes, luciferin-H conversion, luminescence; inhibition, % at 5 µM; hit rate 20% among 96,000; AID 777;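 active means blocking of liver enzyme CYP2C9 beyond about 50% at 5 µM, limit read from the data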
CYP2C19 inhib: human CYP2C19 inhibition; CYP2C19 Supersomes, luciferin-H EGE luminescence, 30 min; hit rate 21% among 96,000; inhibition, % at 5 µM; P33261;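 active means CYP2C19 inhibition above a set limit at 5 µM in the primary screen, cut at about 50% in these data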
CYP2C9 act: increases human cytochrome P450 2C9 activity; recombinant CYP2C9, luciferin-H conversion, luminescence; hits give high values; factor 1 = untreated enzyme, 0 = blocked; activation factor at 5 µM; hit rate 1.4% among 96,000; AID 1024; P11712;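 active means activation factor of 2 or more for CYP2C9 at a 5 µM dose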
Mac1 fbg enh: increases human CD11b/CD18 adhesion to fibrinogen. K562 CD11b/CD18 adhesion to fibrinogen, ATPlite luminescence. hit rate 0.07% among 93,000. AID 1499. activation, % at 10 µM. P05107+P11215;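 active means 10 µM primary screen giving 50% or more activity, confirmed by 40% or more on retest at that dose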
Target sequence (P05107 whole entry, looked up, other chains not shown): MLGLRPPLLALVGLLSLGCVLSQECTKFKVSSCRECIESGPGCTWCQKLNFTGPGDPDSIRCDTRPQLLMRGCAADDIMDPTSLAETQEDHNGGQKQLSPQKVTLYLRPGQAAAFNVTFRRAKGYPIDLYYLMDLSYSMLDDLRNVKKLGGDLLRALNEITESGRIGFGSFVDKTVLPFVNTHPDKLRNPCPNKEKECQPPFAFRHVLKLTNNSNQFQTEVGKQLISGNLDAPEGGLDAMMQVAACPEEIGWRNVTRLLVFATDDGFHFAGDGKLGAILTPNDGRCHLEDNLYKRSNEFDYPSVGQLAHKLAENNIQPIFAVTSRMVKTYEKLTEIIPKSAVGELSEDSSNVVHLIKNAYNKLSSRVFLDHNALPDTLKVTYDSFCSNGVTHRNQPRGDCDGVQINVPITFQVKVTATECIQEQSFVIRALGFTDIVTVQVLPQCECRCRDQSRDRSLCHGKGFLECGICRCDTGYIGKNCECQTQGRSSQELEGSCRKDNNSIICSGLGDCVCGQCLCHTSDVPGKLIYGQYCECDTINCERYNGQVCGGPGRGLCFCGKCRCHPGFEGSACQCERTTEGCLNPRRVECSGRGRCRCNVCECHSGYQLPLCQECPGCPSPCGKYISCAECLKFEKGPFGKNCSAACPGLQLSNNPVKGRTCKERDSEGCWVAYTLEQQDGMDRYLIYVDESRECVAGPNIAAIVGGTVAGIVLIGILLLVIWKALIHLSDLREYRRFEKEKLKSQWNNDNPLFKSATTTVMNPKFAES
Mac1 fbg inh: blocks human CD11b/CD18 adhesion to fibrinogen. K562 CD11b/CD18 adhesion to fibrinogen, ATPlite luminescence; Mn2+ added to activate the integrin. hit rate 0.54% among 93,000. P05107+P11215. inhibition, % at 10 µM;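 active means primary inhibition of 50% or more at 10 µM, then 40% or more on retest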
CYP2C19 activ: increases human CYP2C19 enzyme activity; 96,000 tested, under 10 active; recombinant CYP2C19, luciferin-H EGE luminescence; hits give high values; 0 = fully inhibited enzyme, 1 = untreated enzyme; activation factor at 5 µM; AID 1025; P33261;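 active means activation factor of at least 2 at 5 µM in the primary screen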
Hits are given with their value; - = inactive; . = no result shown. Rows were chosen to be rich in hits. Some 28% of all compounds tested hit in one or more screens of this group.

SMILES | CYP2C9 inh | CYP2C19 inhib | CYP2C9 act | Mac1 fbg enh | Mac1 fbg inh | CYP2C19 activ
COC(=O)CSc1[nH]c(=O)cc(C)c1C#N | - | - | - | - | - | -
Nc1nc(CN2CCN(Cc3ccccc3)CC2)nc(Nc2ccccc2)n1 | - | - | - | . | . | -
CCc1ccc(NS(=O)(=O)c2ccc(OC)c(C)c2)cc1 | 80.0 | 77.7 | - | - | - | -
CCOC(=O)C(NCCc1ccccc1)(NC(=O)CC)C(F)(F)F (centres undefined) | . | . | . | - | - | .
CCOC(=O)c1c(C)nc2sc3c(=O)n(-c4ccc(C(C)=O)cc4)cnc3c2c1-c1ccc(OC)cc1 | 76.5 | 70.0 | - | - | - | -
CCOC(=O)c1cccc(NC(=O)CSc2nnc(-c3ccoc3C)n2CC)c1 | 70 | - | - | - | - | -
Cc1nnc(SCC(=O)NC2CCCCC2)n(N)c1=O | - | - | - | - | - | -
c1ccc(CC2CCN(c3nnnn3-c3ccccc3)CC2)cc1 | 54.3 | 62.6 | - | - | - | -
CCOc1ccccc1NC(=O)NS(=O)(=O)c1ccc(C)cc1 | 91 | - | - | - | - | -
O=C(Nc1nccs1)c1cc(S(=O)(=O)N2CCOCC2)ccc1Cl | - | - | - | - | - | -
O=S(=O)(NCc1ccccn1)c1ccc2c(c1)OCCO2 | - | 83 | - | - | - | -
CCOc1ccc(OCC)c(NC(=O)C2CCCN(S(=O)(=O)c3cnc[nH]3)C2)c1 (centres undefined) | 79 | - | - | - | - | -
CCOc1ccc(OCC)c(NC(=O)C2CCCN(S(=O)(=O)c3c(C)noc3C)C2)c1 (centres undefined) | - | - | - | - | - | -
COc1ccc(NC(=O)CSc2nnc(Cc3ccccc3)o2)c(OC)c1 | - | 71 | - | - | - | -
Cc1ccc(C(=O)N2CCN(c3ccc(NC(=O)c4ccc(Br)o4)cc3)CC2)cc1 | 50 | - | - | - | - | -
COC(=O)c1ccc(NC(=O)C23CCC(C)(C(=O)O2)C3(C)C)cc1 (centres undefined) | - | - | - | . | . | -
CN(C)/C=N/c1c(C#N)cnn1-c1ccccc1 | - | - | - | - | - | -
O=S(=O)(NC1CC2CCC1C2)c1ccc2c(c1)OCCO2 (centres undefined) | 78 | 97 | - | - | - | -
COc1ccc(S(=O)(=O)Nc2ccc(N3CCOCC3)cc2)cc1Br | 95.6 | 100.3 | - | - | - | -
CCn1c(O)c(N=NC(=O)CNC(=O)/C=C/c2ccco2)c2ccccc21 | 65 | 50 | - | - | - | -
CC(C)(C)OC(=O)N[C@@H](Cc1ccccc1)c1nnc(SCC(=O)O)o1 | 56.4 | - | - | - | - | -
O=C(Oc1ccc2c(c1)OCO2)c1ccncc1 | 65.1 | 81.7 | - | - | - | -
CCOc1nc(-c2ccccc2)ccc1-c1noc(COc2ccccc2)n1 | 80 | 60 | - | - | - | -
CC(=O)c1sc2nc(C)cc(C)c2c1N | - | - | - | - | - | -
O=S(=O)(N/N=C\C=C\c1ccccc1)c1ccc(Cl)cc1 | 96 | - | - | - | - | -
SMILES | CYP2C9 inh | CYP2C19 inhib | CYP2C9 act | Mac1 fbg enh | Mac1 fbg inh | CYP2C19 activ
N#Cc1cc2c(nc1SCc1nc3ccccc3[nH]1)CCC2 | - | - | - | - | - | -
CCOc1ncccc1C(=O)OCCN1C(=O)c2ccccc2C1=O | - | 59 | - | - | - | -
CC(=O)C1=NOC(CNC(=O)c2c(-c3ccccc3Cl)noc2C)C1 (centres undefined) | - | - | - | . | . | -
OC1(c2ccc(F)cc2)CCN(Cc2nnnn2Cc2cccs2)CC1 | 59.7 | 75.0 | - | - | - | -
c1ccc(Nc2nc(-c3ccccn3)cs2)cc1 | - | - | - | - | - | -
O=C(O)CCn1c(SCc2ccccc2)nc2ccccc21 | - | - | - | - | - | -
CCN(CC)C(=O)CSC1=C(C#N)C(c2cccs2)C=C(C)N1 (centres undefined) | - | 60 | - | - | - | -
c1ccc(OCCn2cnc3ccccc32)cc1 | - | - | - | - | - | -
